Experimental data from PubChem BioAssay (Tox21).
Results filed as inconclusive are left out. Active and inactive are the calls of the source. Unless noted, the call rests on the fitted dose curve; in most records, active means well fitted curve in the direction sought with a large enough effect in the repeat runs; inconclusive means weak or mixed curves; inactive means no such curve, though single readings can be large; an effect the other way counts as inactive or inconclusive.

Key:
[1] = qHTS assay for small molecule agonists of the p53 signaling pathway (AID 651631; calls by dose curve; further: nearly all actives have a fitted effect of over 15% in size)
In short: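 Quantitative high-throughput format: 4,000 p53RE-bla HCT-116 cells/well, 5 h pre-incubation, 16 h compound exposure at 37 °C, 2 h room-temperature substrate step, fluorescence intensity measured.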

[2] = qHTS assay for small molecules that induce genotoxicity in human embryonic kidney cells expressing luciferase-tagged ATAD5 (AID 651632); further: nearly all actives have a fitted effect of over 15% in size
In short: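 DMSO vehicle served as the control. HEK293T reporter cells, 16 hr at 37C, then 30 min Amplite at room temperature; ATAD5 induction is measured as luciferase activity.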

[3] = qHTS assay for small molecule agonists of the p53 signaling pathway - cell viability (AID 651633; calls by dose curve;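 further: p53RE-bla HCT reporter cells with a stable beta-lactamase p53 reporter; series mostly up to about 83 µM; nearly all actives have a fitted effect of over 30% in size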)
In short: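 Viability counter-read: CellTiter-Glo luminescence (30 min, room temperature) in the same p53RE-bla plates. These plates had been exposed to compounds for 16 h at 37 C.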

[4] = qHTS assay for small molecules that induce genotoxicity in human embryonic kidney cells expressing luciferase-tagged ATAD5 - cell viability (AID 651634; calls by dose curve; further: nearly all actives have a fitted effect of over 25% in size)
In short: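 Here HEK293T cells with the ATAD5 luciferase reporter are incubated with test compounds for 15.5 hr, and cytotoxicity is then gauged by measuring protease activity in live cells using fluorescence.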

[5] = qHTS assay for small molecule disruptors of the mitochondrial membrane potential - cell viability (AID 720634; calls by dose curve;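 further: human HepG2 liver cancer cells; series mostly up to about 83 µM; nearly all actives have a fitted effect of over 20% in size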)
In short: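 Viability of HepG2 cells is scored from ATP content by luminescence; cells are exposed to compound for 1 hr at 37 C and 5% CO2, then dosed with m-MPI dye before the CellTiter-Glo reagent.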

[6] = qHTS assay to test for compound auto fluorescence at 590 nm (red) in HepG2 cells (AID 720674)
In short: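 We screened compounds on adherent HepG2 cells, incubating them for an hour at 37 C in 5% CO2 before reading emission at 590 nm under 540 nm excitation; values reflect equivalence to Rose Bengal sodium fluorescence.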

[7] = qHTS assay to test for compound auto fluorescence at 535 nm (green) in HepG2 cells (AID 720675)
[8] = qHTS assay to test for compound auto fluorescence at 460 nm (blue) in HEK293 cells (AID 720678)
In short: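 Auto fluorescence in the blue band was quantified as triamterene equivalency. HEK293 cells were seeded at 2,000/well, dosed after a 4-5 hr attachment, and kept overnight at 37C before the 405/460 nm reading.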

[9] = qHTS assay to test for compound auto fluorescence at 590 nm (red) in HEK293 cells (AID 720679)
In short: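 Autofluorescence equivalency to Rose Bengal sodium, 540/590nm, in HEK293 cells exposed overnight to 23 nL compound per well.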

[10] = qHTS assay to test for compound auto fluorescence at 535 nm (green) in HEK293 cells (AID 720680)
[11] = qHTS assay to test for compound auto fluorescence at 460 nm (blue) in HEK293 cell free culture (AID 720681)
In short: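 Blue fluorescence (Ex 405/Em 460 nm, triamterene-equivalent) was read immediately after pin transfer of compound or DMSO into medium (DMEM, 10% FBS) without cells.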

[12] = qHTS assay to test for compound auto fluorescence at 535 nm (green) in HEK293 cell free culture (AID 720682)
In short: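 Measurement is a direct plate read of green fluorescence (485 nm in, 535 nm out) after compound addition to serum-supplemented DMEM lacking cells, with fluorescein used to express intensities.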

[13] = qHTS assay to test for compound auto fluorescence at 590 nm (red) in HEK293 cell free culture (AID 720683)
In short: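 Red-channel autofluorescence of compounds in culture medium (DMEM, 10% FBS), no cells, measured at 540/590 nm. Rose Bengal sodium is the reference fluorophore for equivalence.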

[14] = qHTS assay to test for compound auto fluorescence at 590 nm (red) in HepG2 cell free culture (AID 720684)
In short: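 Cell-free; medium MEM + 10% FBS; compound or DMSO added by pintool; read Ex 540/Em 590 nm; Rose Bengal sodium as red reference fluorophore.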

[15] = qHTS assay to test for compound auto fluorescence at 460 nm (blue) in HepG2 cell free culture (AID 720685)
In short: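 Cell-free plates of MEM plus 10% FBS received 23 nL compound or DMSO vehicle; blue-channel (405/460 nm) intensity scored against triamterene as reference fluorophore.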

[16] = qHTS assay to test for compound auto fluorescence at 535 nm (green) in HepG2 cell free culture (AID 720686)
[17] = qHTS assay to test for compound auto fluorescence at 460 nm (blue) in HepG2 cells (AID 720687)
In short: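 Blue-channel autofluorescence (Ex/Em 405/460 nm, triamterene-equivalent) was measured after 1 hr compound exposure at 37 C, 5% CO2. Cells were HepG2, plated overnight at 37 C in MEM plus 10% FBS.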

[18] = qHTS assay for small molecule disruptors of the mitochondrial membrane potential (AID 720635); further: potency means the concentration at half of the fitted maximal effect
In short: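 Mitochondrial membrane potential tracked with Mito-MPS dye, red aggregates (ex 540/em 590 nm) against green monomers (ex 490/em 535 nm). Compound treatment 1 hr at 37C, dye 30 min in HepG2.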

[19] = target: Glucocorticoid receptor (Homo sapiens) (UniProt P04150); assay: qHTS assay to identify small molecule agonists of the glucocorticoid receptor (GR) signaling pathway (AID 720691; active means well fitted activation curve with a large enough effect in the signal ratio in the repeat runs, not every such curve was filed as active; the % refers to the signal ratio)
Chain of Glucocorticoid receptor (Homo sapiens) (P04150 whole entry, looked up): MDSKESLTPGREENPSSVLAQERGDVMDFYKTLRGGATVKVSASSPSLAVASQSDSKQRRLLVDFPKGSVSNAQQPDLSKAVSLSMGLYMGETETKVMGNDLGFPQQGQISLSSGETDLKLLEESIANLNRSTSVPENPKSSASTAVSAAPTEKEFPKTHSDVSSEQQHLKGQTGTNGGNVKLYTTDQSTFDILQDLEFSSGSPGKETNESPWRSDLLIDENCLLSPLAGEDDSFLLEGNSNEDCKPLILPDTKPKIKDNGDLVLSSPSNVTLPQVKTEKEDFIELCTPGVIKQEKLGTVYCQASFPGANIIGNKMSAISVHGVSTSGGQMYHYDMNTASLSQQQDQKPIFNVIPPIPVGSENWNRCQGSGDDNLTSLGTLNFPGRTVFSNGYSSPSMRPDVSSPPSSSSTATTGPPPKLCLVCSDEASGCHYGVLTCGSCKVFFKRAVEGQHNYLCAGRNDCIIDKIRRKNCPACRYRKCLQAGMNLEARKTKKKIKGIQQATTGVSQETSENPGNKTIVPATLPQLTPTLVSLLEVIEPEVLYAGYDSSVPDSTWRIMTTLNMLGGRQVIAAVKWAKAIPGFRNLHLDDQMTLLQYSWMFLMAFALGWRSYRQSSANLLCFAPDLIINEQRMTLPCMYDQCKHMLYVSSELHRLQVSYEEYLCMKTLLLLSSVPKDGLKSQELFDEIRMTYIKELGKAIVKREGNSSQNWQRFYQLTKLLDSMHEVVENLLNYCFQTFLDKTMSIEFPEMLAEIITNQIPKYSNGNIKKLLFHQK
In short: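 Compounds in DMSO, alongside positive controls, were added to GR-bla HeLa reporter cells and incubated 18 h at 37 C; GRE-driven beta-lactamase was detected by fluorescence after 2 h with FRET substrate at room temperature.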

[20] = target: Glucocorticoid receptor (Homo sapiens) (UniProt P04150); assay: qHTS assay to identify small molecule antagonists of the glucocorticoid receptor (GR) signaling pathway (AID 720692; active means well fitted inhibition curve with a large enough effect in the signal ratio in the repeat runs, not every such curve was filed as active; the % refers to the signal ratio)
In short: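 In a 1536-well cell format, compounds were added 4 h after seeding GR-bla HeLa cells, together with dexamethasone at 5 nM final; reporter activity was measured by FRET-substrate fluorescence following 18 h at 37 C.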

Measured: Potency

CCOC(=O)COc1ccc2c(C)c(CCN(CC)CC)c(=O)oc2c1Cl
inactive: [1] | [2] | [3] | [4] | [5] | [6] | [7] | [8] | [9] | [10] | [11] | [12] | [13] | [14] | [15] | [16] | [17]

OCCC(F)(F)C(F)(F)C(F)(F)C(F)(F)C(F)(F)C(F)(F)F
inactive: [1] | [2] | [3] | [4] | [5] | [18] | [6] | [7] | [8] | [9] | [10] | [11] | [12] | [13] | [14] | [15] | [16] | [17] | [19] | [20]

C=CC(=O)CC
inactive: [1] | [2] | [3] | [4] | [5] | [6] | [7] | [8] | [9] | [10] | [11] | [12] | [13] | [14] | [15] | [16] | [17]

Nc1cc(S(=O)(=O)O)ccc1O
inactive: [1] | [2] | [3] | [4] | [5] | [18] | [6] | [7] | [8] | [9] | [10] | [11] | [12] | [13] | [14] | [15] | [16] | [17] | [19] | [20]

CC(=O)c1c(C)cc(C(C)(C)C)cc1C
inactive: [1] | [2] | [3] | [4] | [5] | [18] | [6] | [7] | [8] | [9] | [10] | [12] | [13] | [14] | [15] | [16] | [17]

CCCCC(CC)COC(=O)CC#N (stereo not given)
inactive: [1] | [2] | [3] | [4] | [5] | [18] | [6] | [7] | [8] | [9] | [10] | [12] | [13] | [14] | [15] | [16] | [17]

CCCCCCCOC(C)=O
inactive: [1] | [2] | [3] | [4] | [5] | [18] | [6] | [7] | [8] | [9] | [10] | [11] | [12] | [13] | [14] | [15] | [16] | [17]

C[C@]12C=CC(=O)C=C1[C@@H](F)C[C@@H]1[C@@H]2[C@@H](O)C[C@@]2(C)[C@H]1CC[C@]2(O)C(=O)CO
inactive: [1] | [2] | [3] | [4] | [5] | [18] | [6] | [7] | [8] | [9] | [10] | [11] | [12] | [13] | [14] | [15] | [16] | [17]

O=C(c1ccccc1)c1cccc(O)c1
inactive: [1] | [2] | [3] | [4] | [5] | [6] | [7] | [8] | [9] | [10] | [11] | [12] | [13] | [14] | [15] | [16] | [17]
active: [18] 27.7 µM

C=COCCCCO
inactive: [1] | [2] | [3] | [4] | [5] | [18] | [6] | [7] | [8] | [9] | [10] | [11] | [12] | [13] | [14] | [15] | [16] | [17] | [19] | [20]

NC[C@H]1O[C@H](O[C@H]2[C@H](O)[C@@H](O[C@H]3O[C@H](CO)[C@@H](O)[C@H](N)[C@H]3O)[C@H](N)C[C@@H]2N)[C@H](N)[C@@H](O)[C@@H]1O
inactive: [1] | [2] | [3] | [4] | [5] | [18] | [6] | [7] | [8] | [9] | [10] | [11] | [12] | [13] | [14] | [15] | [16] | [17] | [19] | [20]

COC(=O)c1ccc(C(=O)O)cc1
inactive: [1] | [2] | [3] | [4] | [5] | [18] | [6] | [7] | [8] | [9] | [10] | [11] | [12] | [13] | [14] | [15] | [16] | [17] | [19] | [20]

O=CN1CCCCC1
inactive: [1] | [2] | [3] | [4] | [5] | [18] | [6] | [7] | [8] | [9] | [10] | [11] | [12] | [13] | [14] | [15] | [16] | [17]
